# Read-outs that look alike come from different tables or passages of the source.
# Legend:
# Parameters in all cases: species or system human, MV4-11 + K-562 + COLO205 + SK-N-BE2 + OVCAR-8
# ADCK3 = settings: read-out: apparent Kd, n = 1
# AKT1 = settings: read-out: apparent Kd, n = 1
# ACOX1 = settings: read-out: apparent Kd, compound concentrations: 100 nM and 1000 nM (sheet 'Samples'), n = 1
# CAMK4 = settings: read-out: apparent Kd, n = 1
# PDXK = settings: read-out: apparent Kd, compound concentrations: 100 nM and 1000 nM (sheet 'Samples'), n = 1
# DCTPP1 = settings: read-out: apparent Kd; compound concentrations: 100 nM and 1000 nM (sheet 'Samples'), CATDS: 2.52871729428043E-2; n = 1
# DDR2 = settings: read-out: apparent Kd; compound concentrations: 100 nM and 1000 nM (sheet 'Samples'), CATDS: 5.5525356317498699E-2; n = 1
# ERN1 = settings: read-out: apparent Kd, n = 1
# CSNK1G3 = settings: read-out: apparent Kd; compound concentrations: 100 nM and 1000 nM (sheet 'Samples'), CATDS: 2.4754449130961701E-2; n = 1
# PI4KA = settings: read-out: apparent Kd; compound concentrations: 100 nM and 1000 nM (sheet 'Samples'), CATDS: 3.8493630683817899E-2; n = 1
# PRKDC = settings: read-out: apparent Kd; compound concentrations: 100 nM and 1000 nM (sheet 'Samples'), CATDS: 3.7580559894827101E-2; n = 1
# COX5A = settings: read-out: apparent Kd; compound concentrations:100 nM and 1000 nM (sheet 'Samples'); n = 1
# TAOK3 = settings: read-out: apparent Kd; compound concentrations:100 nM and 1000 nM (sheet 'Samples'); n = 1
# MET = settings: read-out: apparent Kd; compound concentrations:100 nM and 1000 nM (sheet 'Samples'); n = 1
# [1] = compound concentrations:100 nM and 1000 nM (sheet 'Samples')
compound,measurement,setting,value
CCn1c(-c2nonc2N)nc2c(C#CC(C)(C)O)nc(O[C@@H](CN)c3ccccc3)cc21.O=C(O)C(F)(F)F [GSK1007102B],potency estimated from few doses,ADCK3; [1],1060 nM
same,potency estimated from few doses,AKT1; [1],1120 nM
CNCC#Cc1c(F)ccc2c1/C(=C/c1[nH]ccc1OC)C(=O)N2.Cl [RO0281601-001],potency estimated from few doses,ACOX1; CATDS: 2.54235943095352E-2,1140 nM
c1cnn2ncc(-c3ccnc(Nc4ccc5c(c4)OCCO5)n3)c2c1 [GW806290X],potency estimated from few doses,"AKT1; compound concentrations: 100 nM and 1000 nM (sheet 'Samples'), CATDS: 2.02119935433384E-2",1930 nM
O=C(O)C(F)(F)F.O=c1[nH]ccc2nc(N[C@@H]3CCNC3)nc(Nc3cc(Cl)cc(Cl)c3)c12 [GSK2188764A],potency estimated from few doses,CAMK4; [1],977 nM
CCN(CC)Cc1ccc(Nc2nccc(-c3cnn4ncccc34)n2)cc1 [GW780056X],potency estimated from few doses,ACOX1; CATDS: 2.3991726091544201E-2,753 nM
same,potency estimated from few doses,PDXK; CATDS: 2.0244692732670499E-2,1270 nM
CS(=O)(=O)Nc1cccc(-c2ccc3c(NC(=O)C4CC4)n[nH]c3c2)c1 [SB-742864],potency estimated from few doses,"ADCK3; compound concentrations: 100 nM and 1000 nM (sheet 'Samples'), CATDS: 0.16822822033669799",659 nM
c1ccc(-c2n[nH]cc2Nc2ccnc3ccccc23)nc1 [GW694077X],potency estimated from few doses,DCTPP1,1400 nM
CN(c1ccc(NC(=O)NCCN2CCOCC2)cc1)c1ccnc(Nc2ccc(CS(C)(=O)=O)cc2)n1.Cl [GW830365A],potency estimated from few doses,DDR2,940 nM
COc1cccc(C2=C(c3c(C)n(C)c4ccccc34)C(=O)NC2=O)c1 [RO3300167-000],potency estimated from few doses,"ERN1; compound concentrations: 100 nM and 1000 nM (sheet 'Samples'), CATDS: 7.9309280446682603E-2",1540 nM
CCC(CC)(CC)n1cnc2c(N)ncnc21 [SKF-97620],potency estimated from few doses,CSNK1G3,1820 nM
same,potency estimated from few doses,PI4KA,553 nM
same,potency estimated from few doses,PRKDC,583 nM
Cl.Cn1c(=O)c(Cc2ccccc2F)cc2cnc(NC3CCOCC3)nc21 [RO3305377-001],potency estimated from few doses,"CAMK4; compound concentrations: 100 nM and 1000 nM (sheet 'Samples'), CATDS: 1.6194401739627301E-2",2150 nM
CN(C)C(=O)/C(C#N)=C/c1ccc(-c2nc3cnc4[nH]ccc4c3n2C2CCCCC2)o1 [FM-381],potency estimated from few doses,COX5A,756 nM
Cn1cc(C2=C(c3c(S(C)=O)n(C)c4ccccc34)C(=O)NC2=O)c2ccccc21 (centres unmarked) [RO0317379-000],potency estimated from few doses,PDXK; CATDS: 0.122248811016512,1030 nM
Cc1occc1-c1nc(N)c(OC[C@@H](N)Cc2c[nH]c3ccccc23)cc1-c1cc2c(C)n[nH]c2cn1 [GSK1660450B],potency estimated from few doses,COX5A,824 nM
same,potency estimated from few doses,TAOK3,76 nM
Nc1nc(-c2ccc3c(N)n[nH]c3c2)cc(N2CCCC(NC(=O)c3ccccc3)C2)n1 (centres unmarked) [GSK2286775B],potency estimated from few doses,CAMK4; [1],1090 nM
same,potency estimated from few doses,MET,2250 nM
O=C(Nc1n[nH]c2nc(-c3ccccc3O)ccc12)C1CC1 [SB-711880],potency estimated from few doses,ERN1; [1],1700 nM
COc1ccc(-n2cnc3c(N)ncnc32)cc1 [SKF-97236],potency estimated from few doses,"ADCK3; compound concentrations: 100 nM and 1000 nM (sheet 'Samples'), CATDS: 0.16598723814203101",922 nM

# Reference: article PMC11062922 (Nature Chemical Biology, 2023)
